According to PubChem BioAssay (NCATS):
Inconclusive results are not listed. Values without a mark were called inactive. Calls of active or inactive are those of the source. Calls follow the shape of the full dose curve.

Biological target: Retinoic acid receptor RXR-alpha (Homo sapiens) (UniProt P19793)
Assay: qHTS assay for small molecule agonists of retinoid X receptor alpha signaling (AID 588544)
Conditions: HEK293T RXRa-UAS-bla, beta-lactamase reporter, 18 h; series mostly up to 76.7 µM; activation: at the top concentration
From the text: NIH Chemical Genomics Center [NCGC] U.S. Environmental Protection Agency [EPA] National Institutes of Environmental Health Sciences [NIEHS] National Toxicology Program [NTP] NCGC Assay Overview The Retinoid X receptor (RXR), a nuclear hormone receptor is expressed in liver, spleen, placenta, epidermis, central nervous system. These receptors are able to form homo and heterodimers with other nuclear receptors and due to this heterodimerizing ability, RXR functions as master regulators producing diverse physiological effects. Three subtypes of RXR exist; alpha, beta and gamma. Retinoid X receptor alpha (RXR-alpha) has potential roles in metabolic signaling pathways, skin alopecia, dermal cysts, cardiac development, insulin sensitization etc. Therefore screening environmental chemicals on RXR-alpha signaling can be used for the studies focused on such therapeutic applications.
NCGC Assay Protocol Summary Using a beta-lactamase reporter-gene under control of Retinoid X receptor--alpha (RXR-alpha) response element, a cell-based assay [GeneBLAzer (RXR-alpha -UAS-bla assay developed by Invitrogen] was used to measure RXR-alpha ligands signaling. GeneBLAzer RXR-alpha -UAS-bla HEK293T cells were used with assay medium containing 2% charcoal-stripped FBS. The assay was performed in clear bottom black Greiner 1536-well plates. 9-cis-retinoic acid was used in the screen as the positive control. Library compounds were measured for their ability to stimulate the reporter gene activity. Compounds were screened in a titration series in 1536-well format. The fluorescence intensity (405 nm excitation, 460/530 nm emission) was measured using an EnVision plate reader. Data was normalized relative to 9-cis-retinoic acid control (500 nM, 100%), and DMSO only wells (basal, 0%). Concentration-response titration points for each compound were fitted to the Hill equation yielding concentrations of half-maximal stimulation (EC50) and maximal response (efficacy) values. qHTS protocol for RXR-alpha beta-lactamase assay in agonist mode [Step] [Parameter] [Value] [Description] 1. Reagent; 6 uL; 2500 cells/well 2. Incubation; 37 C for 4 hrs 3. Compounds; 23 nL; 0.59 nM to 92 uM 4. Controls (9-cis-retinoic acid); 23 nL, - One column with dose response, start 38 uM, 1:3 dilutions in duplicates - Final concentrations of 500 nM and 50 nM in two columns 5. Incubation; 37 C for 18 hrs 6. Detection reagent; 1 uL of CCF4-dye 7. Incubation; RT for 2 hrs 8. Detection; Fluorescence; Envision plate reader

Chain of Retinoic acid receptor RXR-alpha (Homo sapiens) (P19793 whole entry, looked up): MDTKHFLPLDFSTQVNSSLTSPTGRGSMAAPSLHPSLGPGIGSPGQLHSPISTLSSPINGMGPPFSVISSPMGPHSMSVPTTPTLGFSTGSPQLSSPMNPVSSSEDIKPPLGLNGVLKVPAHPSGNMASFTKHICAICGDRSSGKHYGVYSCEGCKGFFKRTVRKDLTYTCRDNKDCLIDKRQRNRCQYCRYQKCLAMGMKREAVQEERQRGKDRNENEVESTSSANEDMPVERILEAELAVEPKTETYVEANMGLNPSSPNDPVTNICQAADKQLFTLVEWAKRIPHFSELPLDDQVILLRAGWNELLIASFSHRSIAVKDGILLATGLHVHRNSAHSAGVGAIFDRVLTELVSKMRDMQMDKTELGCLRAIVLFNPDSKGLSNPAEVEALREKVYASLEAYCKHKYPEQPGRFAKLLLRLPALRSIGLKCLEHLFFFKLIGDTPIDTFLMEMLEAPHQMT

**Q.** `COc1ccc2[nH]cc(CCNC(C)=O)c2c1` was tested. Which outcome did it give?
**A.** inactive

**Q.** Which outcome does the source give for `Cc1cn([C@H]2C=C[C@@H](CO)O2)c(=O)[nH]c1=O` here?
**A.** inactive

**Q.** Which “activation” value does the source give for `CC(C)Cc1ccc(C(C)C(=O)O)cc1` (configuration not stated) here?
**A.** -14.1%

**Q.** For `NS(=O)(=O)c1cc2c(cc1Cl)NCNS2(=O)=O`, which outcome is on record?
**A.** inactive

**Q.** How did the “activation” value turn out when `N[C@@H](Cc1c[nH]c2ccc(O)cc12)C(=O)O` was run?
**A.** 4.95%

**Q.** Which outcome does the source give for `CC(COc1ccccc1)N(CCCl)Cc1ccccc1` (configuration not stated) here?
**A.** inactive

**Q.** `Nc1ccn([C@H]2CC[C@@H](CO)O2)c(=O)n1` was tested. Which outcome did it give?
**A.** inactive

**Q.** `Cc1cn([C@H]2C[C@H](N=[N+]=[N-])[C@@H](CO)O2)c(=O)[nH]c1=O` was tested. Which outcome did it give?
**A.** inactive

**Q.** Which outcome does the source give for `Cn1c(=O)c2c(ncn2C)n(C)c1=O` here?
**A.** inactive

**Q.** Which “activation” value does the source give for `Cn1c(=O)c2[nH]cnc2n(C)c1=O` here?
**A.** 0.949%

**Q.** Which “activation” value does the source give for `C[C@](N)(Cc1ccc(O)c(O)c1)C(=O)O` here?
**A.** 3.55%

**Q.** `CC(C)NCC(O)c1ccc(O)c(O)c1` (configuration not stated) was tested. Which outcome did it give?
**A.** inactive

**Q.** For `CCOC(=O)C(C)(C)Oc1ccc(Cl)cc1`, which “activation” value is on record?
**A.** 5.24%

**Q.** With `O=C(CCCN1CCC(O)(c2ccc(Cl)cc2)CC1)c1ccc(F)cc1` as the molecule, how does the “activation” value read?
**A.** 2.18%

**Q.** Which “activation” value does the source give for `NCCS(=O)(=O)O` here?
**A.** 4.38%

**Q.** `CCC1(c2ccccc2)C(=O)NCNC1=O` was tested. Which outcome did it give?
**A.** inactive

**Q.** `O=c1[nH]cc(F)c(=O)[nH]1` was tested. Which “activation” value did it give?
**A.** 18.9%
